Laboratory results reported in PubChem BioAssay AID686978 (National Center for Advancing Translational Sciences (NCATS), 2013).
The campaign covered roughly 420,000 compounds. About 64,000 (15%) were called active. Another 27% or so got no clear call; they are omitted. The call rests on the fitted dose curve; in most records, active means well fitted inhibition curve with a large enough effect; inconclusive means small, poorly fitted or top-dose-only effect; inactive means flat fitted curve, though single readings scatter. These entries were drawn from the full list.
On the % scale 0 is the no-effect control and ±100 the full control effect; potency means the concentration at half of the fitted maximal effect.

Test: qHTS for Inhibitors of human tyrosyl-DNA phosphodiesterase 1 (TDP1): qHTS in cells in absence of CPT; further: nearly all actives have a fitted effect of over 55% in size
Settings: DT40 Tdp1-/- hTDP1 cells, no CPT, ATP luminescence, 48 h; activity change, negative = growth inhibition: at 46.2 µM (top of the series)
Summary of the method: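 Chicken DT40 Tdp1-/- cells complemented with human TDP1, screened without camptothecin (DMSO vehicle only), 400 cells/well. Compounds pin-transferred, cells incubated at 37 °C for at least 48 hr. Growth read as ATP-dependent luminescence (CellTiter-Glo, 30 min at RT).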
In the case of `CCC(=O)Nc1ccccc1-c1nc2ccccc2n(CC(=O)Nc2ccc(C)c(C)c2)c1=O`, the “activity change, negative = growth inhibition” value is reported as -29% (inactive).
In the case of `Cc1cc(OC(C)C(=O)NC2CC(C)(C)NC(C)(C)C2)c2c(C)cc(=O)oc2c1` (stereo not given), the “activity change, negative = growth inhibition” value is reported as 3.08% (inactive).
For `Cc1cccc2c(=O)n3c(nc12)CCCCC3`, the Potency was “inactive”.
For `Cc1cc(Cl)ccc1C(=O)C1CCCN(C(=O)c2nonc2C)C1` (stereo not given), the “activity change, negative = growth inhibition” value was -26.4% (inactive).
With `COc1ccc(NC(=O)CCN2CCCC2)c(OC)c1` the “activity change, negative = growth inhibition” value was 0.0354% (inactive).
In the case of `O=C1CCC[C@@H]2CC(N3CCCCC3)C[C@@H]3CCN1[C@H]23` (stereo not given in full), the “activity change, negative = growth inhibition” value is reported as -9.79% (inactive).
For `COc1ccc(S(=O)(=O)NCCc2c[nH]c3ccccc23)cc1OC`, the “activity change, negative = growth inhibition” value was -9.05% (inactive).
In the case of `COc1ccc(N(CCC#N)S(=O)(=O)c2ccc(Cl)cc2)cc1`, the “activity change, negative = growth inhibition” value is reported as -15.6% (inactive).
In the case of `CCOc1ccc(/C(O)=C2\C(=O)C(=O)N(c3ccc(OC)cc3)C2c2ccccc2[N+](=O)[O-])cc1` (stereo not given), the “activity change, negative = growth inhibition” value is reported as -24% (inactive).
In the case of `CCOc1ccc(N2C(=O)CSC2=NC#N)cc1`, the “activity change, negative = growth inhibition” value is reported as 3.53% (inactive).
For `COc1ccc(CCNC(=O)COC(=O)c2cnc(Cl)c(Cl)c2)cc1`, the “activity change, negative = growth inhibition” value was 1.66% (inactive).
In the case of `N#Cc1ccc(COC(=O)Cn2nnc(-c3ccccc3)n2)cc1`, the Potency is reported as “inactive”.
For `COCc1c(C(=O)NC2CCCCC2)cnn1-c1nccc(-c2ccccc2OC)n1`, the “activity change, negative = growth inhibition” value was -2.16% (inactive).
In the case of `O=C(CSc1nc2ccccc2[nH]1)N/N=C/C=C\c1ccccc1[N+](=O)[O-]`, the Potency is reported as 20.6 µM (active).
For `COc1ccc(-n2ncc3c(N4CCCc5ccccc54)ncnc32)cc1`, the “activity change, negative = growth inhibition” value was -29.4% (inactive).
For `CC1=CC=CC2=N/C(=N\S(=O)(=O)c3ccc(F)cc3F)c3ccccc3CN12`, the “activity change, negative = growth inhibition” value was -23.1% (inactive).
In the case of `CCN(CC)S(=O)(=O)c1cccc(-c2n[nH]c(=S)n2/N=C/c2ccc(C(=O)OC)cc2)c1`, the “activity change, negative = growth inhibition” value is reported as -12.8% (inactive).
In the case of `CCOC(=O)c1cc(-c2sc(NC(=O)c3ccccc3)nc2C)n(-c2ccc(Br)cc2)n1`, the Potency is reported as 25.9 µM (active).
With `Cc1ccc(CNC(=O)COC(=O)C2CCC2)cc1` the “activity change, negative = growth inhibition” value was 2.95% (inactive).
For `COC(=O)c1ccc(Cc2ccccc2)o1`, the “activity change, negative = growth inhibition” value was -14% (inactive).
In the case of `Cc1ccc2c(CSc3nncs3)cc(=O)oc2c1`, the “activity change, negative = growth inhibition” value is reported as -5.24% (inactive).
With `COC(=O)[C@H](CCSC)NC(=O)Nc1ccc(OC)cc1` the “activity change, negative = growth inhibition” value was 8.53% (inactive).
With `COc1ccc(OC)c(/C(C)=N\NC(=O)c2cc3cc(Cl)ccc3n2C)c1` the Potency was 4.61 µM (active).
For `CCOC(=O)CCCCCC(=O)Nc1ccc2c(c1)CC(=O)N([C@@H](C)CO)C[C@H](C)[C@@H](CN(C)Cc1ccccc1)O2`, the “activity change, negative = growth inhibition” value was -22.9% (inactive).
In the case of `COc1ccc(CCNC(=O)Cc2ccc(C)cc2)cc1OC`, the “activity change, negative = growth inhibition” value is reported as -22% (inactive).
With `CN(Cc1c(F)cccc1Cl)C(=O)COC(=O)Cn1cnc2ccccc2c1=O` the “activity change, negative = growth inhibition” value was 3.31% (inactive).
With `CCn1c(C(O)c2cc(OC)ccc2OC)nc2ccccc21` (stereo not given) the “activity change, negative = growth inhibition” value was -0.141% (inactive).
With `Cc1noc(C)c1C(=O)Nc1ccccn1` the “activity change, negative = growth inhibition” value was 1.03% (inactive).
With `Fc1ccc(-c2nnc(CSc3nnc(-c4ccc5c(c4)OCO5)o3)o2)cc1` the “activity change, negative = growth inhibition” value was 0.842% (inactive).
For `CCC(C(=O)NC1CCCC1)N(C(=O)c1snc(C(N)=O)c1N)c1ccc2c(c1)OCCO2` (stereo not given), the “activity change, negative = growth inhibition” value was -16.1% (inactive).
